Data published in PubChem BioAssay (Tox21).
Results filed as inconclusive are left out. Entries that show only a call come without a potency. Calls of active or inactive are those of the source. Unless noted, calls come from the whole dose curve; as a rule, active = well fitted curve in the direction sought with a large enough effect in the repeat runs; inconclusive = weak or mixed curves; inactive = no such curve, though single readings can be large; an effect the other way counts as inactive or inconclusive.

What was measured:
[1] = qHTS assay to identify small molecule antagonists of the thyroid receptor (TR) signaling pathway (AID 743065); note: nearly all actives have a fitted effect of over 55% in size; note: potency is the fitted concentration of half-maximal effect
How it was run: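 GH3.TRE-Luc rat pituitary cells (two TREs driving luciferase) were dosed with compound, then stimulated with 1 nM T3 (final) for 23.5 h at 37 C. ONE-Glo luminescence was the read-out, with CellTiter-Fluor fluorescence as the cytotoxicity counter-screen.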

[2] = tested on: thyroid hormone receptor (rat, GH3 cells); experiment: qHTS assay to identify small molecule agonists of the thyroid receptor (TR) signaling pathway (AID 743066; calls by dose curve)
[3] = biological target: Estrogen receptor (Homo sapiens) (UniProt P03372); experiment: qHTS assay to identify small molecule antagonists of the estrogen receptor alpha (ER-alpha) signaling pathway (AID 743069; active = well fitted curve in the direction sought with a large enough effect in the signal ratio in the repeat runs, not every such curve was filed as active; the % refers to the signal ratio)
How it was run: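 Beta-lactamase FRET fluorescence is read after 2 hr at room temperature with LiveBLAzer B/G substrate. Before that, ER-alpha-bla HEK293 cells sit 4 hr after plating, then receive compound plus 17beta-estradiol and incubate 18 hr at 37C.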

[4] = qHTS assay to identify small molecule antagonists of the estrogen receptor alpha (ER-alpha) signaling pathway - cell viability counter screen (AID 743074; calls by dose curve;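 note: HEK293 cells carrying ER-alpha-UAS-bla reporter stimulated with 17beta-estradiol; nearly all actives have a fitted effect of over 45% in size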; note: potency is the fitted concentration of half-maximal effect)
[5] = biological target: Estrogen receptor (Homo sapiens) (UniProt P03372); experiment: qHTS assay to identify small molecule agonists of the estrogen receptor alpha (ER-alpha) signaling pathway (AID 743075; calls by dose curve;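 note: HEK293 GripTite cells with ER-alpha and UAS-driven beta-lactamase reporter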)
[6] = biological target: Estrogen receptor (Homo sapiens) (UniProt P03372); experiment: qHTS assay to identify small molecule agonists of the estrogen receptor alpha (ER-alpha) signaling pathway using the BG1 cell line (AID 743079); note: nearly all actives have a fitted effect of over 20% in size; note: potency is the fitted concentration of half-maximal effect
[7] = qHTS assay to identify small molecule antagonists of the estrogen receptor alpha (ER-alpha) signaling pathway using the BG1 cell line (AID 743080; calls by dose curve;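 note: BG1 cells stimulated with 17beta-estradiol alongside compound; series mostly up to about 70 µM; nearly all actives have a fitted effect of over 25% in size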)
How it was run: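 Luminescence from a 4×ERE-luciferase reporter in BG1-Luc-4E2 cells served as read-out. Cells, pre-cultured 5 days in stripped-serum phenol-red-free medium, were exposed to compound with 17beta-estradiol co-stimulation for 21.5 h at 37 C.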

[8] = biological target: Aromatase (Homo sapiens) (UniProt P11511); experiment: qHTS assay to identify aromatase inhibitors (AID 743083); note: nearly all actives have a fitted effect of over 55% in size; note: potency is the fitted concentration of half-maximal effect
[9] = qHTS assay to identify aromatase inhibitors - cell viability counter screen (AID 743084);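 note: cells stimulated with testosterone during compound exposure; nearly all actives have a fitted effect of over 55% in size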; note: potency is the fitted concentration of half-maximal effect
[10] = qHTS assay to identify small molecule antagonists of the estrogen receptor alpha (ER-alpha) signaling pathway using the BG1 cell line - cell viability counter screen (AID 743081);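 note: compound given together with 17beta-estradiol as the ER stimulus; series mostly up to about 70 µM; nearly all actives have a fitted effect of over 45% in size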

Sequence of Aromatase (Homo sapiens) (P11511 whole entry, looked up): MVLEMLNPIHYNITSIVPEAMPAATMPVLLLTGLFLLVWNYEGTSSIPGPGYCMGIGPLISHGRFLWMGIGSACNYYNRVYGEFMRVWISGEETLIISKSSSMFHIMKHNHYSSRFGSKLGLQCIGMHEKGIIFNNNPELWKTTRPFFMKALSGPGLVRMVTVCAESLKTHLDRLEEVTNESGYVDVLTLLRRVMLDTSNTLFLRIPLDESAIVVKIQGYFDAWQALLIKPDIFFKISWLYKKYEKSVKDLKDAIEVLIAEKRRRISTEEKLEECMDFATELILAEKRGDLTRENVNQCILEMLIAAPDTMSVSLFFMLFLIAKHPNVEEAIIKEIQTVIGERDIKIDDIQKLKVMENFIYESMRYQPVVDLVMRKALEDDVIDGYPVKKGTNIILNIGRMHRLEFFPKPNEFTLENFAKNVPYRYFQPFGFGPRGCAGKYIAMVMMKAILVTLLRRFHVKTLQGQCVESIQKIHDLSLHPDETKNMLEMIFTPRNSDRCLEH
Sequence of Estrogen receptor (Homo sapiens) (P03372 whole entry, looked up): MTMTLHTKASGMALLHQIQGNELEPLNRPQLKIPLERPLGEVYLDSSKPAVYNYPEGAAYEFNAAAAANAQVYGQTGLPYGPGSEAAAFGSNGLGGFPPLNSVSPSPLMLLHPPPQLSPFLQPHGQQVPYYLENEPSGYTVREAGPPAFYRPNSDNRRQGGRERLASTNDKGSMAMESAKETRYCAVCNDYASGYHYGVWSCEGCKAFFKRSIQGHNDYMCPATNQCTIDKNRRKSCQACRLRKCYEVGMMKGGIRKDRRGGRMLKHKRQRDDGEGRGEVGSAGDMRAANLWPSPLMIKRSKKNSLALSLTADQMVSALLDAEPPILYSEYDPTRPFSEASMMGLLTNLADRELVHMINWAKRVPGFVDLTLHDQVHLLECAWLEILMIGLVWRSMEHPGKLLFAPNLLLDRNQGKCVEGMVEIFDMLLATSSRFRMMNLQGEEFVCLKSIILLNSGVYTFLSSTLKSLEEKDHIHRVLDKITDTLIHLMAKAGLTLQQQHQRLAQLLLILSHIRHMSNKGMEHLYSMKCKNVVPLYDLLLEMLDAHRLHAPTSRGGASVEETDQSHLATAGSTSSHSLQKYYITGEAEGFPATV

COc1cc(OC)c2ccc(=O)oc2c1
Potency [1]: inactive
Potency [2]: inactive
Potency [3]: inactive
Potency [4]: inactive
Potency [5]: inactive
Potency [6]: inactive
Potency [7]: inactive
Potency [8]: inactive
Potency [9]: inactive

CC(C)N=C=NC(C)C
Potency [1]: inactive
Potency [2]: inactive
Potency [3]: inactive
Potency [4]: inactive
Potency [7]: inactive
Potency [10]: inactive
Potency [8]: inactive
Potency [9]: inactive

Nc1nc(-c2ccc([N+](=O)[O-])cc2)cs1
Potency [1]: inactive
Potency [2]: inactive
Potency [4]: inactive
Potency [10]: inactive
Potency [8]: inactive
Potency [9]: inactive

CS(=O)(=O)c1ccc([C@@H](C[C@H]2CCC(=O)C2)C(=O)Nc2cnccn2)cc1Cl
Potency [1]: inactive
Potency [2]: inactive
Potency [4]: inactive
Potency [5]: inactive
Potency [6]: inactive
Potency [7]: inactive
Potency [10]: inactive
Potency [8]: inactive

CCCCCCC(O)CCCCCCCCCCC(=O)OC (stereo not given)
Potency [1]: inactive
Potency [2]: inactive
Potency [4]: inactive
Potency [10]: inactive

CC1=CC[C@@]23C[C@@H]1C(C)(C)[C@@H]2CC[C@H]3C
Potency [1]: inactive
Potency [2]: inactive
Potency [4]: inactive
Potency [10]: inactive
Potency [8]: inactive
Potency [9]: inactive

CC(C)COC(=O)c1ccc(O)cc1
Potency [1]: inactive
Potency [2]: inactive
Potency [4]: inactive
Potency [10]: inactive
Potency [8]: inactive
Potency [9]: inactive

CCN(CC)c1cccc(O)c1
Potency [1]: inactive
Potency [2]: inactive
Potency [4]: inactive
Potency [6]: 70 µM (active)
Potency [7]: inactive
Potency [10]: inactive
Potency [8]: inactive
Potency [9]: inactive

CCC1CCC(CCC(=O)O)C1 (stereo not given)
Potency [1]: inactive
Potency [2]: inactive
Potency [4]: inactive
Potency [10]: inactive
Potency [8]: inactive
Potency [9]: inactive

COC1CCC=CO1 (stereo not given)
Potency [1]: inactive
Potency [2]: inactive
Potency [3]: inactive
Potency [4]: inactive
Potency [6]: inactive
Potency [7]: inactive
Potency [10]: inactive
Potency [8]: inactive

CC(C)Cc1ccc(CC(=O)O)cc1
Potency [1]: inactive
Potency [2]: inactive
Potency [4]: inactive
Potency [10]: inactive
Potency [8]: inactive
Potency [9]: inactive

COc1ccc(/C=C/C(=O)c2ccc(OC)cc2OC)cc1
Potency [1]: 26.6 µM (active)
Potency [2]: inactive
Potency [4]: inactive
Potency [10]: inactive
Potency [8]: inactive
Potency [9]: inactive

CC(C(=O)O)c1ccc(C(=O)c2cccs2)cc1 (stereo not given)
Potency [1]: inactive
Potency [2]: inactive
Potency [4]: inactive
Potency [10]: inactive
Potency [8]: inactive
Potency [9]: inactive

CN(C)CC/C=C1\c2ccccc2Sc2ccc(Cl)cc21
Potency [1]: 11.9 µM (active)
Potency [2]: inactive
Potency [4]: inactive
Potency [5]: inactive
Potency [6]: inactive
Potency [7]: inactive
Potency [10]: inactive

CC(=O)N[C@@H](Cc1ccc(O)cc1)C(=O)O
Potency [1]: inactive
Potency [2]: inactive
Potency [4]: inactive
Potency [10]: inactive

Nc1cccc2c(N)cccc12
Potency [1]: inactive
Potency [2]: inactive
Potency [3]: inactive
Potency [5]: inactive
Potency [7]: inactive
Potency [9]: inactive

Cc1cc([N+](=O)[O-])ccc1N
Potency [1]: inactive
Potency [2]: inactive
Potency [3]: inactive
Potency [5]: inactive
Potency [7]: inactive
Potency [10]: inactive
Potency [9]: 53.8 µM (active)

CCC(C)(C)C(=O)O
Potency [1]: inactive
Potency [2]: inactive
Potency [3]: inactive
Potency [4]: inactive
Potency [5]: inactive
Potency [7]: inactive
Potency [10]: inactive
Potency [8]: inactive
Potency [9]: inactive

Cc1c[nH]c2ccccc12
Potency [1]: inactive
Potency [2]: inactive
Potency [4]: inactive
Potency [10]: inactive
Potency [8]: inactive
Potency [9]: inactive

N[C@@H](Cc1cc(I)c(O)c(I)c1)C(=O)O
Potency [1]: inactive
Potency [2]: inactive
Potency [3]: inactive
Potency [5]: inactive
Potency [6]: inactive
Potency [7]: inactive
Potency [8]: inactive
Potency [9]: inactive

O=C(O)/C=C/c1ccc(O)c(O)c1
Potency [1]: inactive
Potency [2]: inactive
Potency [4]: inactive
Potency [10]: inactive
Potency [8]: inactive

Cc1ccc2nc(N)[nH]c(=O)c2c1Sc1ccncc1
Potency [1]: 8.41 µM (active)
Potency [2]: inactive
Potency [4]: 3.01 µM (active)
Potency [10]: inactive
Potency [8]: 9.44 µM (active)
Potency [9]: inactive

CCc1ccc(C)cc1
Potency [1]: inactive
Potency [2]: inactive
Potency [4]: inactive
Potency [10]: inactive
Potency [8]: inactive
Potency [9]: inactive

O=C1NC(=O)c2cccc3cccc1c23
Potency [1]: inactive
Potency [2]: inactive
Potency [4]: inactive
Potency [5]: inactive
Potency [6]: inactive
Potency [7]: inactive
Potency [10]: inactive
Potency [8]: inactive
Potency [9]: inactive

O=C(NS(=O)(=O)/C=C/c1ccccc1)c1ccc(F)cc1Cl
Potency [1]: inactive
Potency [2]: inactive
Potency [4]: inactive
Potency [5]: inactive
Potency [10]: inactive
Potency [8]: inactive
Potency [9]: inactive

C[C@H](CS)C(=O)N1CCC[C@H]1C(=O)O
Potency [1]: inactive
Potency [2]: inactive
Potency [4]: inactive
Potency [10]: inactive
Potency [8]: inactive
Potency [9]: inactive

CCCCCCCC(=O)OCCCCCC
Potency [1]: inactive
Potency [2]: inactive
Potency [4]: inactive
Potency [10]: inactive
Potency [8]: inactive
Potency [9]: inactive

CCC(=O)OCc1ccc(OC)cc1
Potency [1]: inactive
Potency [2]: inactive
Potency [4]: inactive
Potency [10]: inactive

C1CCCCC1
Potency [1]: inactive
Potency [2]: inactive
Potency [4]: inactive
Potency [10]: inactive
Potency [8]: inactive
Potency [9]: inactive

CCCCCCOC(=O)CCCCC
Potency [1]: inactive
Potency [2]: inactive
Potency [4]: inactive
Potency [10]: inactive
Potency [8]: inactive
Potency [9]: inactive

CCCCCCCCCCCCCOC(=O)CCSCCC(=O)OCCCCCCCCCCCCC
Potency [1]: inactive
Potency [2]: inactive
Potency [4]: inactive
Potency [10]: inactive
Potency [8]: inactive
Potency [9]: inactive

CC(C)(O)c1coc(S(=O)(=O)NC(=O)Nc2c3c(cc4c2CCC4)CCC3)c1
Potency [1]: inactive
Potency [2]: inactive
Potency [4]: inactive
Potency [10]: inactive
Potency [8]: inactive
Potency [9]: inactive

Nc1nc2ccc(OC(F)(F)F)cc2s1
Potency [1]: 21.1 µM (active)
Potency [2]: inactive
Potency [3]: inactive
Potency [4]: inactive
Potency [6]: 5.96 µM (active)
Potency [10]: inactive
Potency [8]: inactive
Potency [9]: inactive

O=C(/C=C/c1ccc([N+](=O)[O-])cc1)c1ccccc1
Potency [1]: 61.3 µM (active)
Potency [2]: inactive
Potency [3]: inactive
Potency [4]: inactive
Potency [6]: inactive
Potency [10]: inactive
Potency [8]: inactive
Potency [9]: inactive

COC(OC)OC
Potency [1]: inactive
Potency [2]: inactive
Potency [3]: inactive
Potency [5]: inactive
Potency [6]: inactive
Potency [7]: inactive
Potency [10]: inactive
Potency [8]: inactive
Potency [9]: inactive

CC(C)(C)C(O)/C=C/c1ccc2c(c1)OCO2 (stereo not given)
Potency [1]: inactive
Potency [2]: inactive
Potency [3]: inactive
Potency [4]: inactive
Potency [5]: inactive
Potency [7]: inactive
Potency [8]: inactive
Potency [9]: inactive
